Laboratory results reported in PubChem BioAssay AID818 (SRMLSC, 2007).
Hit rate of the full screen: of about 140,000 compounds, about 2,100 (1.5%) were called active. Shown is part of a subset that was picked to be rich in actives. Values without a mark were called inactive.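 Rule for the calls: active = viability at or under a set limit, the compound median less 4 SD (cut at about 6% in these data); inactive = the rest.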

assay: primary screen for suppressors of beta-catenin knockout HCT116 cell growth, colon tumor, human (AID 818); details: CellTiter-Glo, 60 h, at 10 µM, hits give low values;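 note: 0% = Hyamine 1622 control at 20 µM and 100% = untreated cell control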

**Q.** For `Cc1ccc2[nH]cc(CCNC(=O)c3ccc([N+](=O)[O-])cc3)c2c1`, which viability is on record?
**A.** The viability was 106%.

**Q.** With `CCOC(=O)NN1C(=O)c2ccccc2NC1c1cccc(O)c1` (configuration not stated) as the compound, how does the viability read?
**A.** Its viability is 106%.

**Q.** With `COc1cc(Cl)c(C)cc1NC(=O)COC(=O)c1cc(SC)ccc1Cl` as the compound, how does the viability read?
**A.** The viability was 79.6%.

**Q.** For `CCOc1ccccc1C1CC(c2cccc(NS(C)(=O)=O)c2)=NN1C(=O)c1ccccc1` (configuration not stated), which viability is on record?
**A.** Its viability is 79.6%.

**Q.** For `O=C(NCCN1CCN(Cc2ccccc2)CC1)c1cc2c(=O)[nH]c3ccccc3c2s1`, which viability is on record?
**A.** Its viability is 1.35% (active).

**Q.** Which viability does the source give for `Cc1ccc(-c2csc(NC(=O)c3cccs3)n2)cc1` here?
**A.** The viability was 95.5%.

**Q.** With `O=C(CCC(=O)c1cccs1)NCc1ccccc1` as the compound, how does the viability read?
**A.** The viability was 88.8%.

**Q.** For `Cc1cc2c(C)nc(N/N=C/c3ccccc3)nc2o1`, which viability is on record?
**A.** Its viability is 92%.

**Q.** For `O=C(CN1CCN(c2ccc(O)cc2)CC1)NC1CCCc2ccccc21` (configuration not stated), which viability is on record?
**A.** The viability was 74%.

**Q.** For `COc1ccc(NS(=O)(=O)c2cc(NC(=O)/C=C/c3cc(OC)c(OC)c(OC)c3)ccc2N2CCCCC2)cc1`, which viability is on record?
**A.** Its viability is 89.5%.

**Q.** For `CSCCC(NC(=O)COc1ccccc1)C(=O)Nc1ccc(C)cc1` (configuration not stated), which viability is on record?
**A.** Its viability is 99.2%.

**Q.** For `O=[N+]([O-])c1ccc(N/N=C2/CCCCC2c2ccccn2)c([N+](=O)[O-])c1` (configuration not stated), which viability is on record?
**A.** Its viability is 79.6%.

**Q.** For `CN1CCN(CCCNC(=O)c2cc3c(=O)oc4ccccc4c3s2)CC1`, which viability is on record?
**A.** Its viability is 92%.

**Q.** For `C/C(CCC(=O)OC[C@H]1O[C@H](C#Cc2ccccc2)C=C[C@@H]1Oc1ccc(C)cc1)=N\OC[C@@H](O)[C@H]1O[C@@H]2OC(C)(C)O[C@@H]2[C@H]1O`, which viability is on record?
**A.** The viability was 86.2%.

**Q.** With `Cn1cc([N+](=O)[O-])c(C(=O)Nc2cnn(Cc3ccc(F)cc3)c2)n1` as the compound, how does the viability read?
**A.** The viability was 8.14%.

**Q.** Which viability does the source give for `Cc1ccc(-c2csc(NNC(=O)c3ccccc3)n2)cc1` here?
**A.** The viability was 13.8%.

**Q.** With `Cc1sc2nc(CC(N)=O)[nH]c(=O)c2c1-c1ccccc1` as the compound, how does the viability read?
**A.** Its viability is 90.4%.

**Q.** With `CCN(/N=C/c1ccc(N(C)C)cc1)c1nc2ccccc2[nH]1` as the compound, how does the viability read?
**A.** The viability was 87.6%.

**Q.** With `CCCCOc1ccc(C(=O)NCc2ccncc2)cc1` as the compound, how does the viability read?
**A.** Its viability is 70.7%.

**Q.** For `Cc1nc(Cl)c2oc3ccccc3c2n1`, which viability is on record?
**A.** Its viability is 2.84% (active).

**Q.** With `CCOc1ccc(NC(=O)CCC(=O)N/N=C/c2ccc([N+](=O)[O-])s2)cc1` as the compound, how does the viability read?
**A.** The viability was 5.45% (active).

**Q.** With `CCC(CC)C(=O)N1CC(=O)Nc2ccc(Br)cc2C1c1ccccc1` (configuration not stated) as the compound, how does the viability read?
**A.** Its viability is 80.3%.
